Data: the supplement of paper PMC12024424
Structures can show the parent of a compound that is named as a salt.

Test system: Staphylococcus aureus Sa2 (MRSA, cystic fibrosis isolate)
Assay: growth reduction vs untreated control (viable cell count); higher = stronger antibacterial activity; extreme values may be limits of the assay
Conditions: 0.1 mM; 24 h
Description: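 Single-dose screen of the MedChem Express Drug Repurposing Library (0.1 mM, 1% DMSO) against planktonic MRSA S. aureus Sa2 (CF isolate) in TSB in 96-well plates, 37 °C aerobic, 24 h. Assays were run in triplicate and repeated twice.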

SMILES | growth reduction [%]
CN[C@H]1CC[C@@H](c2ccc(Cl)c(Cl)c2)c2ccccc21 [Sertraline (hydrochloride)] | 100
Cc1cc([C@H](C)Nc2nccc(N3C(=O)OC[C@@H]3[C@@H](C)F)n2)ncc1-c1ccnc(C(F)(F)F)c1 | 97
Fc1ccc(C(c2ccc(F)cc2)N2CCN(C/C=C/c3ccccc3)CC2)cc1 [Flunarizine (dihydrochloride)] | 98
Cc1cccc(/C=N/Nc2cc(N3CCOCC3)nc(OCCc3ccccn3)n2)c1 [Apilimod (mesylate)] | 93
CC(C)c1c(C(=O)Nc2ccccc2)c(-c2ccccc2)c(-c2ccc(F)cc2)n1CC[C@@H](O)C[C@@H](O)CC(=O)O [Atorvastatin (hemicalcium salt)] | 98
COc1cc(F)c(F)c(Nc2ccc(I)cc2F)c1NS(=O)(=O)C1(C[C@H](O)CO)CC1 [Refametinib] | 100
COc1cc2c(Nc3ccc(Cl)c(Cl)c3F)ncnc2cc1OC[C@@H]1C[C@@H]2CN(C)C[C@@H]2C1 [Tesevatinib] | 100
C[C@H](CCC(=O)O)[C@H]1CC[C@H]2[C@@H]3[C@H](O)C[C@@H]4C[C@H](O)CC[C@]4(C)[C@H]3CC[C@]12C [Chenodeoxycholic Acid] | 99
Cc1ncc(NC(=O)c2ccc(CN3CCN(C)CC3)c(C(F)(F)F)c2)cc1Nc1nccc(-c2cccnc2)n1 [Flumatinib] | 100
CC(C)(C)c1ccc(C(O)CCCN2CCC(C(O)(c3ccccc3)c3ccccc3)CC2)cc1 (stereo not given) [Terfenadine] | 100
O=C(O)Cc1ccccc1Nc1c(Cl)cccc1Cl [Diclofenac (diethylamine)] | 100
Cc1ccc(NC(=O)C2(c3ccc4c(c3)OC(F)(F)O4)CC2)nc1-c1cccc(C(=O)O)c1 [Lumacaftor] | 96
CN(C)C(=O)/C=C/CNCCOc1ccc(/C(=C(/CC(F)(F)F)c2ccccc2)c2ccc3[nH]nc(F)c3c2)cn1 | 100
CC(C)(C)C#Cc1cc(N(C(=O)[C@H]2CC[C@H](C)CC2)[C@H]2CC[C@H](O)CC2)c(C(=O)O)s1 [Lomibuvir] | 95
COc1cc(C(=O)NS(=O)(=O)c2ccccc2C)ccc1Cc1cn(C)c2ccc(NC(=O)OC3CCCC3)cc12 [Zafirlukast] | 100
CC1=CC(=O)c2ccccc2C1=O [Menadione] | 100
CO[C@@H](Cc1ccc(OCCc2nc(-c3ccccc3)oc2C)c2ccsc12)C(=O)O [Aleglitazar] | 90
C#C[C@]1(OC(C)=O)CC[C@H]2[C@@H]3CCC4=C[C@@H](OC(C)=O)CC[C@@H]4[C@H]3CC[C@@]21C [Ethynodiol diacetate] | 94
CC/C(=C(\c1ccccc1)c1ccc(OCCN(C)C)cc1)c1ccccc1 [Tamoxifen (Citrate)] | 100
CCCCCCCOc1ccc(CCC(N)(CO)CO)cc1C(F)(F)F [Amiselimod (hydrochloride)] | 100

SMILES | growth reduction [%]
CN(C)CCOc1ccc(/C(=C(/CCCl)c2ccccc2)c2ccccc2)cc1 [Toremifene (citrate)] | 100
Clc1ccc(COC(Cn2ccnc2)c2ccc(Cl)cc2Cl)c(Cl)c1 (stereo not given) [Miconazole (nitrate)] | 100
C[C@@H](O[C@H]1OCCN(Cc2n[nH]c(=O)[nH]2)[C@H]1c1ccc(F)cc1)c1cc(C(F)(F)F)cc(C(F)(F)F)c1 [Aprepitant] | 100
C=C1CC[C@H](O)C/C1=C/C=C1\CCC[C@]2(C)[C@@H]([C@H](C)/C=C/[C@H](C)C(C)C)CC[C@@H]12 [Vitamin D2] | 100
Cc1nc2sccn2c(=O)c1CCN1CCC(=C(c2ccc(F)cc2)c2ccc(F)cc2)CC1 [Ritanserin] | 100
O=C(O)c1ccc(-n2nc(-c3ccccc3O)nc2-c2ccccc2O)cc1 [Deferasirox] | 99
CC(C)(C)C(=O)Oc1ccc(S(=O)(=O)Nc2ccccc2C(=O)NCC(=O)O)cc1 [Sivelestat (sodium)] | 93
CC1CS(=O)(=O)CCN1/N=C/c1ccc([N+](=O)[O-])o1 (stereo not given) [Nifurtimox] | 100
CCCSc1nc(N[C@@H]2C[C@H]2c2ccc(F)c(F)c2)c2nnn([C@@H]3C[C@H](OCCO)[C@@H](O)[C@H]3O)c2n1 [Ticagrelor] | 98
CC(C(=O)O)c1ccc2c(c1)CC(=O)c1ccccc1S2 (stereo not given) [Zaltoprofen] | 98
C1=N/C2=N/c3ccc(OCCN4CCCC4)c(c3)COC/C=C/COCc3cccc(c3)C(=C1)N2 [Pacritinib] | 100
O=C(c1ccc(F)c(F)c1Nc1ccc(I)cc1F)N1CC(O)([C@@H]2CCCCN2)C1 [Cobimetinib] | 100
O=C(Nc1ncc(SCCN2CCCC2)s1)[C@]1(c2ccc(S(=O)(=O)C3CC3)cc2)C[C@H]1C1CCCCC1 [Globalagliatin] | 100
Cc1ccc(C#Cc2ccc(S(=O)(=O)N[C@H](Cc3c[nH]c4ccccc34)C(=O)O)s2)cc1 | 100
C#C[C@]1(O)CC[C@H]2[C@@H]3CCC4=CCCC[C@@H]4[C@H]3C(=C)C[C@@]21CC [Desogestrel] | 100
CCCCCNC(=N)N/N=C/c1c[nH]c2ccc(OC)cc12 [Tegaserod (maleate)] | 100
O=C(Nc1ccccc1)c1ccccc1O [Salicylanilide] | 93
COCCNCc1ccc(-c2cc3nccc(Oc4ccc(NC(=O)C5(C(=O)Nc6ccc(F)cc6)CC5)cc4F)c3s2)nc1 [Sitravatinib] | 100
OC1(c2ccc(Cl)c(C(F)(F)F)c2)CCN(CCCC(c2ccc(F)cc2)c2ccc(F)cc2)CC1 [Penfluridol] | 100
Cc1cnc(NC(=O)Nc2cc(Br)c(C)cc2OC[C@@H]2CNCCO2)cn1 [Rabusertib] | 100
